# Measurements published in the antibiotic and cytotoxicity screens of Wong et al. (2023).
# Among all 39,000 compounds or so, about 500 (1.3%) were called active. This excerpt belongs to a sample that is enriched for actives.
# Tested on: S. aureus RN4220
# Assay: growth inhibition call (relative growth <= 0.2)
# Settings: 50 µM
row,Structure (SMILES),growth inhibition call
1,C[C@@H]1CN([C@H](C)CO)S(=O)(=O)c2ccc(C#Cc3ccccc3)cc2O[C@@H]1CN(C)C(=O)CN(C)C,active
2,C[C@@H]1CCCCO[C@@H](CN(C)C(=O)c2ccccc2)[C@@H](C)CN([C@H](C)CO)C(=O)c2cc(NC(=O)CCCCCC(=O)Nc3ccccc3N)ccc2O1,inactive
3,Oc1ccccc1CNc1ccc(C2CCCCC2)cc1,inactive
4,CC(C)[C@@H](O)C[C@@H](C)O[C@@H]1O[C@H](CO[C@@H]2OC[C@](O)(CO)[C@H]2O)[C@@H](O)[C@H](O)[C@H]1O,inactive
5,COc1ccc(NC(=O)N(C)C[C@H]2Oc3ccc(NS(=O)(=O)c4c(C)noc4C)cc3CC(=O)N([C@@H](C)CO)C[C@@H]2C)cc1,inactive
6,CCCN(C)C[C@H]1OCCCC[C@@H](C)Oc2ccc(NC(=O)Nc3ccc(F)cc3)cc2C(=O)N([C@@H](C)CO)C[C@H]1C,active
7,C[C@@H]1CN([C@@H](C)CO)C(=O)c2cc(NS(=O)(=O)c3cccs3)ccc2O[C@H]1CN(C)CC1CC1,inactive
8,C[C@@H]1CN([C@@H](C)CO)C(=O)c2cc(NC(=O)c3ccccc3)ccc2O[C@@H](C)CCCCO[C@@H]1CN(C)Cc1ccc(C(F)(F)F)cc1,inactive
9,C[C@H]1CNC(=O)O1,inactive
10,CC1CC2C(C(O)CC3(C)C2CCC3(O)C(=O)COC(=O)CCC(=O)[O-])C2(C)C=CC(=O)C=C12.[Na+] (configuration not stated),inactive
11,CCCCCCCCCCCCCCCC[N+](C)(C)Cc1ccccc1.[Cl-],inactive
12,C[C@H]1CCCCO[C@H](CN(C)C(=O)CCC(F)(F)F)[C@@H](C)CN([C@@H](C)CO)C(=O)c2cc(NC(=O)Cc3ccccc3)ccc2O1,inactive
13,CO[C@@H]1CN(C)C(=O)c2ccc(NC(=O)Nc3cccc(Cl)c3)cc2OC[C@@H](C)N(C(=O)Nc2c(C)noc2C)C[C@H]1C,inactive
14,CNC[C@@H]1OCCCC[C@@H](C)Oc2ccc(NC(=O)Nc3ccc(C(F)(F)F)cc3)cc2C(=O)N([C@@H](C)CO)C[C@H]1C,inactive
15,C[C@H](O)[C@H](O)[C@@H](O)[C@@H](O)/C=N/NC(=O)c1ccc(C(=O)NO)cc1,inactive
16,O=C(C[C@@H]1CC[C@H]2[C@@H](COC[C@H](O)CN2S(=O)(=O)c2ccc(Cl)cc2)O1)NCC1CCCCC1,inactive

row,Structure (SMILES),growth inhibition call
1,C[C@H]1CN([C@@H](C)CO)C(=O)c2cccc(NC(=O)c3cnccn3)c2O[C@@H]1CN(C)Cc1ccncc1,inactive
2,O=C1CN(N=Cc2ccc(-c3ccc([N+](=O)[O-])cc3)o2)C(=O)[N-]1.[Na+],inactive
3,CCC(=C/[C@H](C)C/C=C/C(C)=C/[C@@H](C)C(=O)[C@@H](C)[C@H](O)[C@@H](C)C/C(C)=C/C(=O)O)/C=C/[C@@H]1OC(=O)C=C[C@@H]1C,active
4,CCCNC(=O)c1cc2c(c(-c3cccc(-c4cccc(F)c4)c3)n1)[C@@H](CCO)N([S@](=O)C(C)(C)C)C2,inactive
5,C[C@@H]1CN([C@H](C)CO)S(=O)(=O)c2ccc(-c3ccncc3)cc2O[C@H]1CN(C)C(=O)c1ccc2c(c1)OCO2,inactive
6,COc1ccc(-c2ccc3c(c2)O[C@H](CN(C)CC2CCOCC2)[C@@H](C)CN([C@H](C)CO)S3(=O)=O)cc1,inactive
7,COc1ccccc1CNC(=O)C[C@@H]1CC[C@H]2[C@@H](COC[C@H](O)CN2C(=O)Nc2ccc(F)cc2)O1,inactive
8,C[C@@H]1O[C@@H](O[C@H]2[C@H](Oc3cc(O)c4c(c3)O[C@H](c3ccc(O)cc3)CC4=O)O[C@H](CO)[C@@H](O)[C@@H]2O)[C@H](O)[C@H](O)[C@H]1O,inactive
9,C[C@@H]1CN([C@H](C)CO)C(=O)c2cc(NC(=O)c3ccncc3)ccc2O[C@@H]1CN(C)Cc1ccc(C(=O)O)cc1,inactive
10,O=C(O)C1=C[C@@H](O)[C@H](O)[C@H](O)C1,inactive
11,C[C@@H]1CN([C@H](C)CO)C(=O)c2cc(NC(=O)NC3CCCCC3)ccc2O[C@@H]1CN(C)Cc1ccc(Cl)c(Cl)c1,inactive
12,COc1ccc(S(=O)(=O)N(C)C[C@@H]2Oc3ccc(NS(=O)(=O)c4cccs4)cc3CC(=O)N([C@@H](C)CO)C[C@H]2C)cc1,inactive
13,COC1(NC(=O)C2SC(=C(C(N)=O)C(=O)O)S2)C(=O)N2C(C(=O)O)=C(CSc3nnnn3C)CSC21 (configuration not stated),active
14,CCCCc1oc2ccc(NS(C)(=O)=O)cc2c1C(=O)c1ccc(OCCCN(CCCC)CCCC)cc1,active
15,C[C@@H]1CCCCO[C@@H](CN(C)C(=O)C2CCCCC2)[C@H](C)CN([C@@H](C)CO)C(=O)c2cc(NC(=O)Nc3cccc4ccccc34)ccc2O1,inactive
16,COc1cccc2c1C(=O)c1c(O)c3c(c(O)c1C2=O)C[C@](O)(C(C)=O)C[C@H]3O[C@H]1C[C@@H](N)[C@@H](O)[C@@H](C)O1,active
